Results published in PubChem BioAssay AID1159580 (chemical genetic matrix, 2015).
Among all 5,500 compounds or so, about 2,000 (36%) were called active. Not shown: some 18% with an inconclusive outcome. No stated cut-off is given here; in the data, active means normalized growth mostly below about 0.91 (no sharp cut-off); inconclusive means no clear call, values can overlap the other calls; inactive means mostly above about 0.92. The list shows a part of the results.

Test: chemical genetic growth profiling, strain panel (AID 1159580);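 further: tested at 20 µM; growth read once vehicle control cultures reached saturation at 30 °C; 1 = growth at the plate median or of vehicle wells; lower values mean less growth of the strain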
Conditions: S. cerevisiae deletion strains, growth OD

Measured: normalized growth

CN1C2CCC1CC(OC(=O)c1cc(Cl)cc(Cl)c1)C2 (centres undefined)
inactive: locus YAL040C, strain CLN3, active compounds read low 1 | locus YCL061C, strain MRC1 (second series), active compounds read low 1 | locus YDR363W, strain ESC2, active compounds read low 0.99 | locus YER002W, strain NOP16, active compounds read low 0.997 | locus YGR078C, strain PAC10, active compounds read low 1.01 | locus YJR075W, strain HOC1, active compounds read low 0.997 | locus YMR263W, strain SAP30, active compounds read low 0.999 | locus YMR307W, strain GAS1, active compounds read low 1 | locus YNL175C, strain NOP13, active compounds read low 1.01 | locus YNL197C, strain WHI3, active compounds read low 1.01 | locus YNL224C, strain SQS1, active compounds read low 1.03 | locus YNL322C, strain KRE1, active compounds read low 0.996 | locus YOR083W, strain WHI5 (second series), active compounds read low 1.01 | locus YPL241C, strain CIN2, active compounds read low 1
